Source: ChEMBL document CHEMBL2218924, “A broad activity screen in support of a chemogenomic map for kinase signalling research and drug discovery” (Biochem J, 2013)

Key:
[1] = molecular target: Tyrosine-protein kinase Lck (Homo sapiens) (UniProt P06239); conditions: at 10 µM
[2] = molecular target: Tyrosine-protein kinase Lck (Homo sapiens) (UniProt P06239); conditions: at 1 µM
[3] = molecular target: Tyrosine-protein kinase Lck (Homo sapiens) (UniProt P06239); conditions: at 10 µM; remark: listed apart in the source
[4] = molecular target: Tyrosine-protein kinase Lyn (Homo sapiens) (UniProt P07948); conditions: at 1 µM
[5] = molecular target: Tyrosine-protein kinase Lyn (Homo sapiens) (UniProt P07948); conditions: at 10 µM
[6] = molecular target: Mitogen-activated protein kinase 3 (Homo sapiens) (UniProt P27361); conditions: at 1 µM
[7] = molecular target: Mitogen-activated protein kinase 3 (Homo sapiens) (UniProt P27361); conditions: at 10 µM
[8] = molecular target: Mitogen-activated protein kinase 1 (Homo sapiens) (UniProt P28482); conditions: at 1 µM
[9] = molecular target: MAP kinase-activated protein kinase 3 (Homo sapiens) (UniProt Q16644); conditions: at 10 µM
[10] = molecular target: Serine/threonine-protein kinase MARK1 (Homo sapiens) (UniProt Q9P0L2); conditions: at 1 µM
[11] = molecular target: Serine/threonine-protein kinase MARK1 (Homo sapiens) (UniProt Q9P0L2); conditions: at 10 µM
[12] = molecular target: Dual specificity mitogen-activated protein kinase kinase 1 (Homo sapiens) (UniProt Q02750); conditions: at 1 µM
[13] = molecular target: Dual specificity mitogen-activated protein kinase kinase 1 (Homo sapiens) (UniProt Q02750); conditions: at 10 µM
[14] = molecular target: Maternal embryonic leucine zipper kinase (Homo sapiens) (UniProt Q14680); conditions: at 1 µM
[15] = molecular target: Maternal embryonic leucine zipper kinase (Homo sapiens) (UniProt Q14680); conditions: at 10 µM
[16] = molecular target: Misshapen-like kinase 1 (Homo sapiens) (UniProt Q8N4C8); conditions: at 10 µM
[17] = molecular target: MAP kinase-activated protein kinase 2 (Homo sapiens) (UniProt P49137); conditions: at 1 µM
[18] = molecular target: MAP kinase-activated protein kinase 2 (Homo sapiens) (UniProt P49137); conditions: at 10 µM
[19] = molecular target: Misshapen-like kinase 1 (Homo sapiens) (UniProt Q8N4C8); conditions: at 1 µM
[20] = molecular target: Mitogen-activated protein kinase 1 (Homo sapiens) (UniProt P28482); conditions: at 10 µM

Chain of Maternal embryonic leucine zipper kinase (Homo sapiens) (Q14680 whole entry, looked up): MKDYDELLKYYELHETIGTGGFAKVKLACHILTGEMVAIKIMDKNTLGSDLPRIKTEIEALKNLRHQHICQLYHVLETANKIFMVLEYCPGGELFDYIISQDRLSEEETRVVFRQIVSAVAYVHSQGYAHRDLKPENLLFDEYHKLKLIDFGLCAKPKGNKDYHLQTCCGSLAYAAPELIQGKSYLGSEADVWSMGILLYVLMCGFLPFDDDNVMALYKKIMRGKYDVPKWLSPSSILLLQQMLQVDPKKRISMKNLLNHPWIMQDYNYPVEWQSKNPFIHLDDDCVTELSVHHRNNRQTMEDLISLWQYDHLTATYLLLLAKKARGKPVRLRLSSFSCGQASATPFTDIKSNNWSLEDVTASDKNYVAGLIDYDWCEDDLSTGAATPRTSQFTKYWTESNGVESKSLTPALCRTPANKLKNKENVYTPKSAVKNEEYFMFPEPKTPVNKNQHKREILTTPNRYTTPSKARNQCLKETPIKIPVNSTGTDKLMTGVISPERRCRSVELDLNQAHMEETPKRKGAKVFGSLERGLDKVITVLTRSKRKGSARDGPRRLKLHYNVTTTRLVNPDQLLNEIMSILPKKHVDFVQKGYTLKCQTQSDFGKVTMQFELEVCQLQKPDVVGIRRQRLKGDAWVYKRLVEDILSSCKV
Chain of Misshapen-like kinase 1 (Homo sapiens) (Q8N4C8 whole entry, looked up): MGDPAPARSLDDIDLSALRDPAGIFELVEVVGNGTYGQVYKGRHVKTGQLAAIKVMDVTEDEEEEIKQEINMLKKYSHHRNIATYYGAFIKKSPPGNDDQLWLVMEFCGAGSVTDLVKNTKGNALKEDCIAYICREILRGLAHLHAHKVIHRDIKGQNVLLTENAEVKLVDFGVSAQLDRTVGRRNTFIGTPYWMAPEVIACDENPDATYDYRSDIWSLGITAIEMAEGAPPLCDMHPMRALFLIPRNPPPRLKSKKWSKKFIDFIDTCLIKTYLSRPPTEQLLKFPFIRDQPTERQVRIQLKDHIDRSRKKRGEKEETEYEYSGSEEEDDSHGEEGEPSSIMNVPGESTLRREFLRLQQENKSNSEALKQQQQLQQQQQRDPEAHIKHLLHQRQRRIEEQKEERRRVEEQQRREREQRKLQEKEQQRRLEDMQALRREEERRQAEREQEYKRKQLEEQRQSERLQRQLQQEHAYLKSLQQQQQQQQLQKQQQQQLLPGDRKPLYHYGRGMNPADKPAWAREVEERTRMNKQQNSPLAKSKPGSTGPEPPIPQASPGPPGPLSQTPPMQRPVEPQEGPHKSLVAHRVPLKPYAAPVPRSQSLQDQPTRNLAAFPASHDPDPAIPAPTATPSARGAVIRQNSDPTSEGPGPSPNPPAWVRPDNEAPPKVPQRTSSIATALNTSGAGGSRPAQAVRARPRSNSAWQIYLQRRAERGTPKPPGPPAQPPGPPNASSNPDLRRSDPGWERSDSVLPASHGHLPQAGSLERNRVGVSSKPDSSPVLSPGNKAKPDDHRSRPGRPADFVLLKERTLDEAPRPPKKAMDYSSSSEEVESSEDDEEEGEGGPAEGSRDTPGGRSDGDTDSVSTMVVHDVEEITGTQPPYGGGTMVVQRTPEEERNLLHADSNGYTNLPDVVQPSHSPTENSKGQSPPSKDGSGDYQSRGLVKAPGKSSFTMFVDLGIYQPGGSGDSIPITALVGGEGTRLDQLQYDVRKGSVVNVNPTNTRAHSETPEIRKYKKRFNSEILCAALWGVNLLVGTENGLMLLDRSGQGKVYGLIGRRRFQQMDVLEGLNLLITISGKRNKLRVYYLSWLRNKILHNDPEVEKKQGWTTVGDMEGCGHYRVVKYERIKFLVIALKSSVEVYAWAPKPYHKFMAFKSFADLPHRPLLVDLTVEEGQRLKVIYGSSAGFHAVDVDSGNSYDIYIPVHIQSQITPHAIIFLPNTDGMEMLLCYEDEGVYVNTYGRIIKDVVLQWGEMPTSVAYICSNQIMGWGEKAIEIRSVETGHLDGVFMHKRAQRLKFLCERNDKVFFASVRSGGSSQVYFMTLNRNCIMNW
Chain of Tyrosine-protein kinase Lyn (Homo sapiens) (P07948 2-512 limits assumed): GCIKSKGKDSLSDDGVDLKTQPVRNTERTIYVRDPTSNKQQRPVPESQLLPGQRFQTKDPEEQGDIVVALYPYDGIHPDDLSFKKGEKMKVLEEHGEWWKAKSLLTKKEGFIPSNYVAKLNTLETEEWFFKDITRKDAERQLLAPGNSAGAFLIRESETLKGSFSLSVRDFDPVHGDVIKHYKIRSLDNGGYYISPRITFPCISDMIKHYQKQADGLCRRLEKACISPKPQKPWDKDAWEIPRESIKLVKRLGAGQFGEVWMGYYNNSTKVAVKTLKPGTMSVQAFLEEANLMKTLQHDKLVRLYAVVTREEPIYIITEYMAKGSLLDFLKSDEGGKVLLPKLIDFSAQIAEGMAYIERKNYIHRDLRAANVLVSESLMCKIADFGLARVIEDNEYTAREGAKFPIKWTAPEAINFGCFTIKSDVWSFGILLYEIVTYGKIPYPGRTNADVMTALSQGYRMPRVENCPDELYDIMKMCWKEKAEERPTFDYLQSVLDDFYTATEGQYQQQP
Chain of MAP kinase-activated protein kinase 2 (Homo sapiens) (P49137 whole entry, looked up): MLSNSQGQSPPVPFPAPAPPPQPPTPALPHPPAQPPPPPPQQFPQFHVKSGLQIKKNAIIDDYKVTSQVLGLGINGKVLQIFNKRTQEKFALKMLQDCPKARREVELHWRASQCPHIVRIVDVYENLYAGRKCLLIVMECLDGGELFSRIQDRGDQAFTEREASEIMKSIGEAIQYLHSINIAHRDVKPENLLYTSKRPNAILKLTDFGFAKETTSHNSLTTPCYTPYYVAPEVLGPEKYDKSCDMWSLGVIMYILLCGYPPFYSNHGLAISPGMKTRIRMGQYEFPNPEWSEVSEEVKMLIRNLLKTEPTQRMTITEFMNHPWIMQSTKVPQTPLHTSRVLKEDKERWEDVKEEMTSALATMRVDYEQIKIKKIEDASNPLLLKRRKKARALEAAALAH
Chain of Tyrosine-protein kinase Lck (Homo sapiens) (P06239 2-509 limits assumed): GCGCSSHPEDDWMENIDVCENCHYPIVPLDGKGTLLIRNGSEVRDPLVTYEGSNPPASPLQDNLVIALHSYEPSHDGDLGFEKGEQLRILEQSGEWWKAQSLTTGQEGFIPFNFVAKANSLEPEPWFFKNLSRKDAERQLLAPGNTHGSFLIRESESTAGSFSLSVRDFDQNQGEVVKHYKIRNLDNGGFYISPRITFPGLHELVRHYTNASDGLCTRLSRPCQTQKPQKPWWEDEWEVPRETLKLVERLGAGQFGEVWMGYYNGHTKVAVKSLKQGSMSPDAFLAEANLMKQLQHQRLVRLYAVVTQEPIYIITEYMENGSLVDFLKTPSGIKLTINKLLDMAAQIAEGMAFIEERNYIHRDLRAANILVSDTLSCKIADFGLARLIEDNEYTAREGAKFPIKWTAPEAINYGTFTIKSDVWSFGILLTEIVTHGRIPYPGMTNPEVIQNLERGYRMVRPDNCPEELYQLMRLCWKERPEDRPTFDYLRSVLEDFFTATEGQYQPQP
Chain of Mitogen-activated protein kinase 1 (Homo sapiens) (P28482 whole entry): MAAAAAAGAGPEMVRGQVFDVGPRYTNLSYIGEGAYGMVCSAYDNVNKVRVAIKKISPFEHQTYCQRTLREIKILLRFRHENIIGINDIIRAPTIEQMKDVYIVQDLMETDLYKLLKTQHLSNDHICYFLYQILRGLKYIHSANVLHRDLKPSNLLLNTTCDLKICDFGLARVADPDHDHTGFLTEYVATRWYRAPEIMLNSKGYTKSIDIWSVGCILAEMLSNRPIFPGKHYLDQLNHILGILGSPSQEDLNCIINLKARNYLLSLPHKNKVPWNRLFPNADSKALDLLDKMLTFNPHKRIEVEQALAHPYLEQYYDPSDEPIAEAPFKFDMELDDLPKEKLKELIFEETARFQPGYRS
Chain of Serine/threonine-protein kinase MARK1 (Homo sapiens) (Q9P0L2 whole entry, looked up): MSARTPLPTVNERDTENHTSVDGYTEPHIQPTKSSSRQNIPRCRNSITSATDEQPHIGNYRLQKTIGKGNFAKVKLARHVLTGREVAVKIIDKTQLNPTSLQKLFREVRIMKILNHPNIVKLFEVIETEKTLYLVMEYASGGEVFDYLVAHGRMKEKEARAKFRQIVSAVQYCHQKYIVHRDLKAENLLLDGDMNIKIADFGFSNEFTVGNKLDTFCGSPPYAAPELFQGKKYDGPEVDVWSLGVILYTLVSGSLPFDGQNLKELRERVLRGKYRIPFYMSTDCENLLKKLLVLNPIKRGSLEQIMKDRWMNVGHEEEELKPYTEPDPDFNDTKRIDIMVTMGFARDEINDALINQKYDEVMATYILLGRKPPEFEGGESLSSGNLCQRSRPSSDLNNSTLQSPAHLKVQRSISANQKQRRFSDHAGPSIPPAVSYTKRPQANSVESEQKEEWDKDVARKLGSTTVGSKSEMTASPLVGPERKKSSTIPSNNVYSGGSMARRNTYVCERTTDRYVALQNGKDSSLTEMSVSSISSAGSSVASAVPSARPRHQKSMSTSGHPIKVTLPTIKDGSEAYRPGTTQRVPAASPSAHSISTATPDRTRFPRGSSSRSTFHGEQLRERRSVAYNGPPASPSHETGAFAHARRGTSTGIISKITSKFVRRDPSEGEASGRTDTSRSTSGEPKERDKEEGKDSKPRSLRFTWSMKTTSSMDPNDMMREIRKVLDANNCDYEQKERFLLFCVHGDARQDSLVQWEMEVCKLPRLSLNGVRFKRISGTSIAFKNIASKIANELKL
Chain of MAP kinase-activated protein kinase 3 (Homo sapiens) (Q16644 whole entry, looked up): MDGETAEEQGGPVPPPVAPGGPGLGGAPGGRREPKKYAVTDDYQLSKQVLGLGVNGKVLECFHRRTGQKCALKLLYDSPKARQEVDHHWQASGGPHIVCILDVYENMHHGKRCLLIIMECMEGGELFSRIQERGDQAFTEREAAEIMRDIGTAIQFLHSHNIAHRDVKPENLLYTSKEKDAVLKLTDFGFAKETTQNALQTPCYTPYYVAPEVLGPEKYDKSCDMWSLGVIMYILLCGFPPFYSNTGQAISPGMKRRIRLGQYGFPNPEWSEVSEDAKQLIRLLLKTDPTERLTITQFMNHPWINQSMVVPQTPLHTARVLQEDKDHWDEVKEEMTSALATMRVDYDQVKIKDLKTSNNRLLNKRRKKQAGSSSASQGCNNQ

Row | Structure (SMILES) | residual activity [1] [%] | residual activity [2] [%] | residual activity [3] [%] | residual activity [4] [%] | residual activity [5] [%] | residual activity [6] [%] | residual activity [7] [%] | residual activity [8] [%] | residual activity [9] [%] | residual activity [10] [%] | residual activity [11] [%] | residual activity [12] [%] | residual activity [13] [%] | residual activity [14] [%] | residual activity [15] [%] | residual activity [16] [%] | residual activity [17] [%] | residual activity [18] [%] | residual activity [19] [%] | residual activity [20] [%]
1 | COc1ccc2c(c1)c(C1=C(c3c[nH]c4ccccc34)C(=O)NC1=O)cn2CCCN(C)C | 25 | 65 | 27 | 63 | 13 | 104 | 82 | 114 | 135 | 75 | 53 | 102 | 75 | 54 | 26 | 61 |  |  |  | 
2 | O=C(O)/C=C/c1cc(Br)c(Br)c(Br)c1Br | 95 |  | 80 | 70 | 63 | 106 | 104 |  | 82 | 104 | 82 | 106 | 65 | 82 | 80 | 87 | 93 | 79 | 105 | 
3 | COc1cc2ncnc(Nc3cccc(Cl)c3)c2cc1OC | 12 | 49 | 15 | 10 | 1 |  | 65 | 101 | 65 |  | 83 | 114 | 71 | 89 | 59 | 76 | 108 | 105 |  | 80
4 | COc1cc2nccc(Oc3ccc(NC(=S)NC(=O)c4ccccc4C)cc3)c2cc1OC | -1 | 0 | 0 | 0 | 0 | 83 | 82 | 93 | 56 | 81 | 75 | 86 | 68 | 98 | 84 | 69 | 73 | 66 | 77 | 87
5 | CSc1nc(-c2ccc(F)cc2)c(-c2ccnc(NC(C)c3ccccc3)c2)[nH]1 (stereo unspecified) | 62 |  | 37 | 52 | 29 |  |  |  |  | 94 | 76 |  |  | 88 | 61 | 59 | 79 | 98 |  | 
6 | CCCCc1c(-c2ccc(OC)cc2)[nH]c2nccnc12 | 63 | 63 | 82 | 37 | 11 |  |  | 117 | 109 | 78 | 76 | 140 | 112 | 74 | 75 |  | 89 | 109 | 104 | 105
7 | O=C1Nc2ccc(Cl)cc2/C1=C/c1cc(Cl)c(O)c(Cl)c1 | 53 | 74 | 51 | 81 | 23 | 76 | 70 |  | 61 | 69 | 35 | 99 | 49 | 60 | 46 | 35 | 67 | 71 | 35 | 
8 | CCCC(=O)Oc1ccc2[nH]c(C(=O)c3cc4ccccc4[nH]3)cc2c1 | 73 | 80 | 76 | 61 | 31 | 77 | 80 | 100 | 94 | 80 | 84 | 93 | 100 | 88 | 87 | 82 | 75 | 87 | 82 | 104
9 | c1ccc(-c2cnc(Nc3ccc(OCCN4CCCC4)cc3)s2)cc1 | 19 | 36 | 5 | 29 | 4 |  |  |  | 104 |  |  | 113 |  | 64 | 20 | 12 |  |  | 61 | 
10 | O=C(NC(NC(=S)Nc1ccc(F)c([N+](=O)[O-])c1)C(Cl)(Cl)Cl)C(c1ccccc1)c1ccccc1 (stereo unspecified) | 55 | 86 | 74 | 89 | 66 | 82 | 82 |  |  | 96 | 80 |  |  | 76 | 76 |  | 90 | 78 |  | 
11 | NCCNc1ncc(C(N)=O)c(Nc2cccc(C(F)(F)F)c2)n1 | 37 | 82 | 29 | 27 | 3 | 72 | 40 |  | 72 | 72 | 30 | 73 | 25 |  |  |  |  | 49 |  | 43
12 | CCCCc1c(-c2ccc(O)cc2)[nH]c2nccnc12 | 50 | 63 | 59 |  |  | 96 | 73 |  |  | 74 | 38 |  |  | 76 | 72 | 86 | 98 |  | 97 | 
13 | COc1cc2nccc(Oc3ccc(NC(=O)Nc4cc(C)on4)c(Cl)c3)c2cc1OC | 1 | -2 | 1 | -1 | 2 |  |  | 103 | 67 | 99 |  | 62 | 20 |  | 80 | 21 |  |  | 71 | 104
14 | Nc1ncnc2c1c(-c1ccc(Oc3ccccc3)cc1)cn2C1CCCC1 | -1 | -3 | 2 | 0 | 1 | 76 | 66 | 106 | 84 | 74 | 54 | 48 | 24 | 72 | 31 | 82 | 82 | 77 | 93 | 93
15 | O=C(c1cc2cc(O)ccc2[nH]1)c1cc2cc(O)ccc2[nH]1 | 2 | 22 | 7 | 6 | -1 | 82 | 64 |  |  | 40 | 5 | 80 | 26 | 27 | 3 | 4 | 64 | 51 | 21 | 
16 | O=C1NC(=O)C(c2cn(CCCn3ccnc3)c3ccccc23)=C1Nc1ccccc1 | 65 |  | 66 |  | 39 |  | 70 | 104 |  | 77 | 51 | 104 | 39 |  |  | 47 | 100 |  |  | 110
17 | COc1ccc(-c2cnc3c(-c4ccsc4)cnn3c2)cc1 | 123 | 93 | 91 | 98 | 95 | 84 | 91 |  |  | 91 | 95 |  |  | 80 | 87 | 76 | 91 |  | 89 | 
18 | Nc1ncnc2[nH]nc(Nc3ccc(F)cc3)c12 | 14 | 31 | 19 | 19 | 3 | 90 | 43 | 101 | 112 |  | 69 | 60 | 23 |  | 51 | 48 | 75 | 95 |  | 67
19 | O=C(c1ccccc1)c1ccc(N2CCOCC2)cc1O | 94 | 96 | 78 | 85 | 72 | 90 | 89 |  | 93 | 93 | 83 | 80 | 90 | 85 | 65 | 60 | 73 | 89 | 85 | 
20 | COc1ccc(CNC(=O)Nc2ncc([N+](=O)[O-])s2)cc1 | 37 | 6 | 9 |  |  |  |  | 120 |  |  | 76 |  |  |  |  |  |  |  |  | 101
21 | CC(C)c1nn(-c2c(Cl)cccc2Cl)c2nc(Cc3ccc(OCCO)cc3)[nH]c(=O)c12 | 85 |  | 88 | 81 | 36 | 94 | 73 |  | 91 | 80 | 47 | 82 |  | 65 | 67 | 93 | 80 | 89 | 97 | 89
22 | O=c1cc(N2CCOCC2)oc2c1ccc1ccccc12 | 101 | 89 | 88 | 103 | 90 | 101 | 80 | 103 | 109 | 93 | 89 |  | 92 | 92 | 91 | 110 | 100 | 87 | 102 | 106
23 | CCN(CC)CCNC(=O)c1c(C)[nH]c(/C=C2\C(=O)Nc3ccc(Cl)cc32)c1C | 2 | 6 | -1 | 2 | 3 |  | 115 |  |  | 14 | 3 | 21 | 8 | 8 | 3 | 2 |  |  | 9 | 
24 | O=C1C(Cl)=C(N2C(=O)CCC2=O)C(=O)c2ccccc21 | 99 |  | 93 | 87 | 84 | 102 | 91 |  | 100 | 82 | 81 |  | 67 |  | 70 |  | 69 | 87 |  | 
25 | O=C1NC(=O)c2c1c1c3ccccc3[nH]c1n1cncc21 | 49 | 72 | 47 | 57 | 19 | 86 | 90 |  | 82 | 25 | 21 | 59 | 67 | 27 | 10 | 45 | 79 | 89 | 77 | 98
